Screening data (PubChem)
PINK1 expr mod – A Quantitative High throughput Screen to Identify Chemical Modulators of PINK1 Expression; PINK1 immunofluorescence, high-content cytometry, 24 h; Potency, µM (doses to about 76.6 µM), for inactives: top-dose activation (PINK1 increase), actives largely listed as activators; 0.2% of 410,000 active; AID 624263, 2012; active = well fitted activation curve with a large enough effect; inconclusive = small, poorly fitted or top-dose-only effect; cell line not stated here; note: % of control where 0% means no effect; nearly all actives have a fitted effect of over 65% in size
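Fluorescence from anti-PINK1 antibody, together with nuclear and cell stains, was scanned on a laser-scanning cytometer. Before staining, stable-line cells were incubated 24 hours with compounds at 5 concentrations; primary antibody 12 h at 10 degrees C.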
Nrf2 inh – Nrf2 qHTS screen for inhibitors | Potency, µM (doses to about 46 µM), inactives show at the highest dose activity change, negative = inhibition, most hits filed as inhibitors | A549 ARE-Fluc reporter, luciferase luminescence, 18-24 h | 2.1% of 360,000 active; note: % is set by controls: 0 for no effect and ±100 for the full control effect; nearly all actives have a fitted effect of over 60% in size
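Concentration-response testing used A549 ARE_Fluc cells at 5000 cells/well. Following an 18-24 h compound incubation, viability was read by fluorescence (Ex 405/Em 525) and luciferase output by luminescence.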
Epigenetic reg – Quantitative High-Throughput Screen for Regulators of Epigenetic Control; murine LDR cells, GFP reporter derepression, 30 h; Potency, µM (top dose mostly 53.9 µM), for inactives: at the highest dose GFP activation, actives largely listed as activators; 0.2% of 280,000 active; note: % of control where 0% means no effect; nearly all actives have a fitted effect of over 60% in size
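Reporter derepression read as number of fluorescent GFP-positive objects, 20-120 um in size, counted by laser-scanning cytometer. Mouse LDR line with an epigenetically silenced CMV-GFP locus; compound incubation 30 h, 37 C.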
A549 tox-1 – Nrf2 qHTS screen for inhibitors: counterscreen for cytotoxicity | A549 ARE-Fluc cells, CellTiter-Fluor viability, 18-24 h | Potency, µM (top dose mostly 46 µM), for inactives: top-dose activity change, negative = cytotoxicity, actives largely listed as inhibitors | 0.16% of 390,000 active; note: % is set by controls: 0 for no effect and ±100 for the full control effect
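Cytotoxicity counterscreen: CellTiter-Fluor fluorescence was measured in A549 ARE_Fluc cells after 18-24 h of compound exposure in a concentration series. The subsequent BugLite luminescent read reports ARE-luciferase activity.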
Nrf2 ARE act – qHTS of Nrf2 Activators; AREc32 ARE-luciferase reporter (MCF7-derived line), luminescence, 24 h; Potency, µM (titrated, usually from 46.1 µM), inactives show at the top dose activation, actives largely listed as activators; 0.31% of 410,000 active; note: % of control where 0% means no effect; nearly all actives have a fitted effect of over 65% in size
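AREc32 cells carrying an ARE-driven firefly luciferase, 1000 cells/well in OPTI-MEM with 5% FBS, dosed after overnight attachment and incubated 24 hr at 37 deg C. Steady-Glo luminescence read after 30 min at RT.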
FLuc enzyme inh – Nrf2 qHTS screen for inhibitors: Purified Fluc Biochemical Counterscreen for Hit Validation | shares compounds with Nrf2 inh | purified firefly luciferase, luminescence inhibition | Potency, µM (top dose mostly 57.5 µM), for inactives: at the top dose activity change, negative = inhibition, most hits filed as inhibitors | 4% of 1,400 active; note: % is set by controls: 0 for no effect and ±100 for the full control effect; nearly all actives have a fitted effect of over 65% in size
Target sequence (P08659 whole entry, looked up): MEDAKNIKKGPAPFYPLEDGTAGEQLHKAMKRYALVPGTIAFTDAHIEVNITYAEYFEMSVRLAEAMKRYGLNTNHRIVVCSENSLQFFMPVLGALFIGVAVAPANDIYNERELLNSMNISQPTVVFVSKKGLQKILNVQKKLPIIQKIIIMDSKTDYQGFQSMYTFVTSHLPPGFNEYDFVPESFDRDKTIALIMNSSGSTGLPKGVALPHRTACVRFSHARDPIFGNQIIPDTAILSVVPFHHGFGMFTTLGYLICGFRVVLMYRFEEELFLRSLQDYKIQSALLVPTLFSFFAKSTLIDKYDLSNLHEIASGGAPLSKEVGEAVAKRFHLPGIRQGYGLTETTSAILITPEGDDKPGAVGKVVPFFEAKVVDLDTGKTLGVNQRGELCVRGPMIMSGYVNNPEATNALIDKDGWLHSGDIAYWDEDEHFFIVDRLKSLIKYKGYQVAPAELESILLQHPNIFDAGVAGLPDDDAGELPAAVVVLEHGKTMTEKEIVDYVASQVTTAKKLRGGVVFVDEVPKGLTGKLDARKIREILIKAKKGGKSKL
A549 tox-2 – Nrf2 qHTS screen for inhibitors: A549 ARE-Fluc Cytotoxicity Counterscreen for Hit Validation | shares compounds with Nrf2 inh | A549 ARE-Fluc cells, cytotoxicity counterscreen | Potency, µM (top dose mostly 46.1 µM), for the others: top-dose activity change, negative = cytotoxicity, actives largely listed as inhibitors | 2% of 1,400 active | AID 720523, 2013;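 note: cells exposed to compounds for 18 to 24 hours; % is set by controls: 0 for no effect and ±100 for the full control effect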
ARE-Fluc inh – Nrf2 qHTS screen for inhibitors: Nrf2 A549 ARE-Fluc Confirmation Assay for Hit Validation. 74% of 1,400 active. A549 ARE-firefly luciferase reporter, luminescence. shares compounds with Nrf2 inh. Potency, µM (doses to about 46.1 µM), without a hit: top-dose activity change, negative = inhibition, actives largely listed as inhibitors; note: % is set by controls: 0 for no effect and ±100 for the full control effect; nearly all actives have a fitted effect of over 65% in size
* marks the source's active call; other numbers are inactive results; ? = inconclusive; · = no result given; [ ] = remark or other dose. An excerpt weighted towards active compounds, which were near 2.4% of everything screened. Unless noted, calls come from the whole dose curve; as a rule, active = well fitted curve in the direction sought with a large enough effect; inconclusive = small, poorly fitted or top-dose-only effect, or another doubt; inactive = no such curve, though single readings can be large; an effect the other way counts as inactive or inconclusive. Potency is the fitted concentration of half-maximal effect.

SMILES	PINK1 expr mod	Nrf2 inh	Epigenetic reg	A549 tox-1	Nrf2 ARE act	FLuc enzyme inh	A549 tox-2	ARE-Fluc inh
COc1ccc2cc3cc(C(=O)NCc4ccccn4)oc3nc2c1	7.2%	-23.3%	6.7%	0.7%	2.6%	·	·	·
Cc1cc2c(s1)c1cnn(Cc3c(F)ccc(C)c3F)c(=O)c1n2C	·	-12.5%	·	-0.5%	·	·	·	·
O=C(Cn1ccn(-c2ccc(F)cc2)c(=O)c1=O)NCCc1ccccc1	0.4%	5.8%	1.4%	-6.1%	-0.7%	·	·	·
CCN(CC)c1ccc(/C=C/c2ccnc3ccccc23)cc1	10.0%	·	·	·	·	?	-12.0%	14.6µM*
Cc1ccc(-c2nc(CS(=O)CC(=O)N3CCN(c4ccc(Cl)cc4)CC3)c(C)o2)cc1 (configuration not stated)	-1.2%	·	-1.1%	?	12.0%	·	·	·
COc1ccc(Br)cc1CN(C)C(=O)Cc1ccc(OC)c(S(=O)(=O)N2CCOCC2)c1	1.0%	8.2µM*	·	10.8%	-0.4%	3.6%	-2.1%	0.0%
COCCCNc1ncnc2sc(C(=O)N3CCOCC3)c(C)c12	1.7%	·	·	·	·	·	·	·
O=[N+]([O-])c1ccc(CN2CCN(c3ccc([N+](=O)[O-])cc3)CC2)cc1	0.1%	7.31µM*	·	-24.0%	1.5%	-1.0%	-15.7%	·
C(=C\c1ccc2ccccc2n1)/c1ccccc1	6.0%	?	-7.1%	0.5%	16.3%	2.6%	?	7.31µM*
COc1ccc(-c2nc3ccc(NS(=O)(=O)c4ccc(Cl)cc4)cc3o2)cc1	-1.3%	-32.3%	4.1%	-7.2%	-1.4%	·	·	·
C=C(C(=O)OC)C(NC(=O)OC)c1ccccc1 (configuration not stated)	·	·	-0.3%	·	·	·	·	·
O=C(NCc1ccccc1)C1=C[C@@H](c2csc3ccccc23)C[C@@H](OCc2ccc(CO)cc2)O1	-0.4%	6.51µM*	4.5%	?	-0.2%	0.6%	-25.9%	18.4µM*
COc1ccc(CNc2cc(C)nc3ncnn23)c(OC)c1	-1.1%[38.3 µM]	1.64µM*	1.3%	-23.2%	3.0%	2.2%	-8.8%	?
Cc1c2ccccc2nc2c(F)c(NCCO)c(F)c(F)c12	-2.7%	8.5%	-1.1%	-0.6%	16.9%	·	·	·
CCOC(=O)c1c(C)oc2c1c(C=NC1CCS(=O)(=O)C1)c(O)c1ccccc12 (configuration not stated)	10.4%	-8.8%	-0.3%	-9.3%	0.3%	·	·	·
CCN(CC)S(=O)(=O)c1cc(NC(=O)CNc2cccc(S(=O)(=O)N3CCOCC3)c2)ccc1C	0.0%	0.581µM*	·	-20.2%	-0.1%	0.4%	-16.3%	3.66µM*
CSc1nsc(/C=C/Nc2ccc(Cl)cc2)c1C#N	16.9%	-7.6%	?	2.8%	20.8%	·	·	·
CCOC(=O)N1CCN(C(=O)c2ccc3c(c2)N(C)C(=O)/C(=C\c2ccc(OCC)c(OC)c2)S3)CC1	23.5%	-82.4%	·	0.2%	5.3%	·	·	·
O=C(CN1C(=O)c2ccccc2S1(=O)=O)c1ccc2c(c1)OCCO2	3.3%	0.0731µM*	-0.6%	12.0%	-3.6%	-21.8%	11.0%	5.17µM*
O=c1oc2ccccc2cc1-c1csc(Cc2nc(-c3ccc(Br)cc3)cs2)n1	27.6%[38.3 µM]	2.91µM*	1.2%	-16.3%	0.1%	1.6%	-2.9%	·
CCN(C(=O)CSc1nc2ccccc2nc1Cc1ccc(F)cc1)c1cccc(C)c1	0.5%	·	-3.4%	-19.7%	-0.7%	·	·	·
COC(=O)c1c(C)oc2ccc(N(C(=O)c3ccncc3)S(=O)(=O)c3cc(C)c(C)cc3C)cc12	4.6%	9.2µM*	2.6%	-14.6%	-0.9%	-10.5%	-20.9%	10.3µM*
Cc1ccc(-c2csc(Cc3nc(-c4cc5ccccc5oc4=O)cs3)n2)cc1	8.2%[38.3 µM]	4.61µM*	-1.4%	-3.3%	-0.9%	-1.2%	-4.2%	7.31µM*
COc1cc(=O)n2c(c1C(=O)N(C)Cc1ccsc1)CCN(Cc1c(C)nc3sccn13)CC2	0.2%	·	·	·	·	·	·	·
Cc1ccc(Nc2c(-c3ccccn3)nc3cccc(C)n23)cc1	?	6.51µM*	0.4%	?	2.9%	-7.8%	?	5.17µM*
SMILES	PINK1 expr mod	Nrf2 inh	Epigenetic reg	A549 tox-1	Nrf2 ARE act	FLuc enzyme inh	A549 tox-2	ARE-Fluc inh
Cc1ccc(C)c(NC(=S)NC(NC(=O)/C=C/c2ccccc2)C(Cl)(Cl)Cl)c1 (configuration not stated)	12.4%	8.2µM*	-1.2%	-27.4%	-0.3%	-20.8%	?	0.366µM*
CCOC(=O)C(=Cc1ccc(OCc2ccc([N+](=O)[O-])cc2)c(OC)c1)C(=O)OCC	-2.8%	?	-0.9%	?	?	·	·	·
Cc1c(/C=C/c2ccnc3ccccc23)ccc(N(C)C)c1C	1.9%	·	·	·	·	-21.1%	-16.2%	?
Cc1cc(C)c(NC(=O)CCn2c(=O)c3cccn3c3cccnc32)c(C)c1	-0.5%	4.5%	3.2%	11.8%	0.8%	·	·	·
O=C(CC(Cl)(Cl)Cl)N1CCN(/[N+]([O-])=N/Oc2ccc([N+](=O)[O-])cc2[N+](=O)[O-])CC1	-0.3%	·	·	·	·	·	·	·
CCN(C(=O)c1cn(CC(C)C)c(=O)c2cc(OC)c(OC)cc12)c1cc(OC)ccc1OC	1.2%	-6.5%[9.27 µM]	-0.2%	1.3%	-0.6%	·	·	·
O=C(Nc1nc(-c2ccccn2)cs1)c1cc(Cl)ccc1[N+](=O)[O-]	1.6%	4.11µM*	?	?	?	15.1µM*	-27.0%	1.84µM*
Cc1nc2nncn2c(NCc2ccc(Cl)cc2)c1C	1.4%	3.26µM*	-3.4%	-5.5%	3.3%	-1.1%	-1.7%	6.51µM*
COc1ccc(-c2cccc3c2OC(CNC(=O)c2ccc4c(c2)OCO4)C3)nn1 (configuration not stated)	1.7%	·	·	·	·	·	·	·
CC(NC(=O)C1CCOCC1)c1nnc2n1CCN(Cc1ccc(F)cc1)CC2 (configuration not stated)	1.1%	·	·	·	·	·	·	·
COC(=O)c1c(C)oc2ccc(N(C(=O)c3ccncc3)S(=O)(=O)c3c(C)cc(C)cc3C)cc12	0.7%	4.11µM*	-2.5%	-2.9%	0.2%	1.5%	-8.0%	5.8µM*
